# Data taken from PubChem BioAssay.
# Entries with a potency or affinity are not part of this list. Values without a mark were called inactive.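 The calls were made as follows: active = fitted dose curve reaches 40% lysis signal rise at or below the highest valid concentration tested for that sample; inconclusive = flat fit between 30% and 70%, or poor curve fit; inactive = signal falls, stays flat within 30%, or no crossing.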
# Assay: inducers of Cryptococcus neoformans cell lysis, dose response, AK release luminescence, cherry-picks (AID 687000);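 also: luminescent detection of adenylate kinase leaking from lysed yeast; 0% = median neutral control signal and 100% = double that signal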
# Details: C. neoformans lysis, adenylate kinase release luminescence, 4 h, 100% = twice the neutral-control signal; series mostly up to 15 µM; lysis activity: at the top concentration
row,SMILES,lysis activity
1,COc1ccc(NC(=O)CSc2ncnc3c2cnn3CCc2ccccc2)cc1,-11.5%
2,O=C(NC(=S)Nc1ccc(N2CCOCC2)cc1)c1cccc([N+](=O)[O-])c1,-15%
3,C[C@H]1CN([C@@H](C)CO)C(=O)Cc2cc(NC(=O)C3CC3)ccc2O[C@@H]1CN(C)C(=O)Nc1cccc2ccccc12,-6.07%
4,COc1ccccc1-c1ccc([C@H]2[C@H](C#N)N(C(=O)C3CC3)[C@H]2CO)cc1,-6.92%
5,Cc1ccccc1OCC(=O)NC(C)c1ccccc1 (centres undefined),-8.6%
6,CO[C@@H]1CN(C)C(=O)c2cc(NC(=O)C3CCOCC3)ccc2OC[C@H](C)NC[C@@H]1C,-9.03%
7,COc1ccc(N(C)C(=O)c2cn(CC(C)C)c(=O)c3cc(OC)c(OC)cc23)c(OC)c1,-2.19%
8,O=C(Oc1ccc2c3c(c(=O)oc2c1)CCCC3)c1ccco1,-44.6%
9,O=C(CSc1ncnc2c1cnn2-c1ccccc1)NCC1CCCO1 (centres undefined),2.36%
10,Cc1cc(C(=O)Nc2cccc3c2O[C@@H](CN(C)S(=O)(=O)c2ccccc2)[C@@H](C)CN([C@@H](C)CO)C3=O)n(C)n1,1.55%
11,CC(=O)c1cccc(NC(=S)NC2CCCCCCC2)c1,7.51%
12,CCCN1C(=O)C(O)(C2CC(=O)CC(C)(C)O2)c2ccccc21 (centres undefined),7.78%
13,Cc1cc(OCC(=O)NC(C)c2ccccc2)ccc1[N+](=O)[O-] (centres undefined),-0.041%
14,O=C(C[C@@H]1C=C[C@@H](NC(=O)Nc2cc(F)ccc2F)[C@H](CO)O1)NCCCN1CCOCC1,-0.188%
15,CCc1ccc(C(=O)NC(=S)Nc2ccccc2N2CCOCC2)cc1,-14.5%
16,CC(C)N1C(=O)C2(OCCCO2)c2cc(Br)ccc21,-11.1%
17,CC(=O)N[C@H]1CC[C@H](CCNC(=O)C2CCC2)O[C@@H]1CO,31.1%
18,Cc1ccc2c(C)c(C(=O)N3CCN(Cc4ccccn4)CC3)oc2c1C,-21.7%
19,COC(=O)C1=C(C)N(Cc2ccc(F)cc2)C(=S)NC1c1cccc(OC)c1 (centres undefined),10.3% [at 16 µM]
20,CC12CC3CC(C)(C1)CC(C(=O)NC(=S)N1CCCCC1)(C3)C2,3.12%

row,SMILES,lysis activity
1,C[C@H](CO)N1C[C@H](C)[C@H](CN(C)Cc2ccc(Cl)c(Cl)c2)Oc2c(NC(=O)Nc3ccccc3)cccc2C1=O,-0.565%
2,Cc1ccccc1-n1ncc2c(SCC(=O)N3c4ccccc4CC3C)ncnc21 (centres undefined),-8.51%
3,CCC(C)(C(=O)Nc1ccccc1C)N(C(=O)CNC(C)=O)c1ccccc1C (centres undefined),-2.29%
4,O=C(Nc1ccc(N2CCOCC2)cc1N1CCOCC1)c1cccc([N+](=O)[O-])c1,-13.4%
5,c1ccc(-n2ncc3c(NCc4ccc5c(c4)OCO5)ncnc32)cc1,-33.4%
6,CCC(C)N(C(=O)CSc1ncnc2c1cnn2-c1ccccc1)C1CCS(=O)(=O)C1 (centres undefined),3.75%
7,O=C(Nc1ccc2ncccc2c1)c1ccccc1,0.891%
8,COc1ccc(N2CCN(C(=O)CSc3ncnc4c3cnn4-c3ccccc3C)CC2)cc1,3.19%
9,CCOC(=O)CNC(=O)CSc1ncnc2c1cnn2-c1ccccc1,2.25%
10,Cc1ccc(/C=C2\SC(=S)N(NS(=O)(=O)c3ccc(C)cc3)C2=O)cc1,-24.5%
11,C[C@@H]1CN([C@H](C)CO)C(=O)CCCn2nncc2CO[C@H]1CN(C)Cc1cccc(C(F)(F)F)c1,-17.9%
12,O=C(COc1ccccc1)NCc1ccc2c(c1)OCO2,-11.6%
13,CC(C)Sc1nc2ncnc(N)c2[nH]1,-8.78%
14,CC(=O)NC12CC3CC(C1)CC(C(=O)NCC(=O)Nc1c(C)cc(C)cc1C)(C3)C2,5.33%
15,CO[C@H]1CN(C)C(=O)c2ccc(NC(=O)NC(C)C)cc2OC[C@@H](C)NC[C@H]1C,11.2%
16,COc1ccc(CN(C)C[C@@H]2Oc3ccc(NS(C)(=O)=O)cc3CC(=O)N([C@H](C)CO)C[C@H]2C)cc1,-11.6%
17,COc1ccc(C2CC(c3cccs3)=NN2C(=O)c2ccco2)cc1OC (centres undefined),4.54%
18,Cc1ccc(OCC(=O)NC(C)c2ccccc2)cc1 (centres undefined),0.954%
19,O=C(COc1ccc2c(c1)CCC2)NCc1ccc(Cl)cc1,-2.48%
